GBA enhancer: enhancers of human beta-glucosidase activity in Gaucher fibroblasts; P04062; L444P Gaucher fibroblasts, 4-MU-glucoside fluorescence, 3 days; activation, % at 10 µM; 30,000 tested, 0.44% active; in the data active = activation above about 65%
Hits are given with their value; . = inactive. Shown is part of a subset that was picked to be rich in hits.

SMILES	GBA enhancer
COc1c(S(=O)(=O)N2CCCCC2)ccc2c(S(=O)(=O)N3CCCCC3)cccc12	.
Cc1cc(=O)oc2cc3c(cc12)OCCO3	.
O=C(NCc1n[nH]c(=S)n1-c1ccccc1)c1ccco1	.
Cc1sc2c(=O)n3c(nc2c1C(=O)NCCCN1CCOCC1)CCCCC3	.
COc1ccc(CNC(=O)C(C#N)c2nc3ccccc3nc2N2CCCC2)cc1 (configuration not stated)	.
CC(=O)N(CC1CCCO1)c1nnc(-c2cnccn2)s1 (configuration not stated)	.
COc1cccc(N(C(=O)CNC(=O)c2ccco2)C(C(=O)NC2CCCCC2)c2ccncc2)c1 (configuration not stated)	.
CCC(c1nnc(SCc2nc3ccccc3s2)n1Cc1ccccc1)N(C)C (configuration not stated)	.
COc1ccc(S(=O)(=O)C(C#N)c2nc3ccccc3nc2N2CCCCC2)cc1 (configuration not stated)	96
Cc1cccc(C)c1NC(=O)C1(NC(=O)C2CCCN2C(=O)OC(C)(C)C)CCCCC1 (configuration not stated)	.
COc1ccccc1NC(=O)Cn1cnc2c(cnn2-c2ccc(C)c(C)c2)c1=O	.
CCOCCCNC(=O)c1ccc(CS(=O)(=O)Cc2ccc(C)cc2)o1	.
COc1ccccc1OC(=O)c1ccc(SC)cc1OC	.
COC(=O)CC1Sc2ccccc2NC1=O (configuration not stated)	.
CC1CCC(C(=O)NC(C(=O)NCCCN2CCOCC2)C(C)C)CC1 (configuration not stated)	68
N#CC1=C2SCCN2C(=O)C(C#N)C12CCCCC2 (configuration not stated)	.
Cn1ncc2c1ncn1c(-c3ccccc3Cl)nnc21	.
COc1cccc(NC(=O)C2CCCN2C(=O)Nc2cccc(F)c2)c1 (configuration not stated)	.
CC1(C)CC(=O)N(CC(=O)O)c2ccccc2S1	88.5
Cc1ccc2[nH]c(=O)c(C(c3nnnn3CCc3ccccc3)N3CCOCC3)cc2c1 (configuration not stated)	.
COc1ccc(S(=O)(=O)N2CCC(C(=O)Nc3cccc(Cl)c3)CC2)cc1OC	.
Fc1ccc2c(Cl)c(-c3nnc(-c4cccs4)o3)sc2c1	.
Cc1c(Cl)cccc1N(CC(=O)O)S(C)(=O)=O	87.6
COC(=O)c1ccc(NC(=O)CN2CCN(S(=O)(=O)c3cc(Cl)ccc3OC)CC2)cc1	.
CCC(C)n1cnc2c(c1=O)c1nc3ccccc3nc1n2Cc1ccc2c(c1)OCO2 (configuration not stated)	82.6
SMILES	GBA enhancer
CCCn1c2ccccc2c2nnc(SCC(=O)OCC)nc21	.
O=S(=O)(NC1c2cccc3cccc(c23)C1N1CCNCC1)c1ccccc1 (configuration not stated)	74
O=C(COC(=O)Cc1ccsc1)NC1CCCCCC1	.
COCc1nnc(NC(=O)c2ccc(S(=O)(=O)N(C)C3CCCCC3)cc2)o1	79
CC(=O)C(C(C)=O)c1c(Cl)c(O)c(O)c2c(C(=O)c3ccccc3)coc12	.
CC(=O)N1c2ccccc2C(=O)C1N1CCCCC1 (configuration not stated)	.
CC(C)C(NC(=O)C12CC3CC(CC(C3)C1)C2)C(=O)O (configuration not stated)	.
CCC1CCCCN1C(=O)Cn1c(=O)oc2ccccc21 (configuration not stated)	.
O=C(CN1CCN(c2ccc(F)cc2)CC1)OCc1ccccc1	.
CC(C)(O)C#Cc1ccc(C(=O)NCc2cccs2)s1	.
Cc1nc2ccccc2nc1OCC(=O)Nc1cc(C(F)(F)F)ccc1N1CCOCC1	.
Cc1ccc(C)c(N(C)S(=O)(=O)c2cccc3nsnc23)c1	77
CC1=C(C(N)=O)C(c2cccs2)n2nc(-c3cccc(C)c3)nc2N1 (configuration not stated)	91
COC(=O)c1cn(C(=O)c2cccs2)c2ccccc12	89
CCOc1ccccc1C1C(C(N)=O)=C(C)Nc2nc(-c3cccc(C)c3)nn21 (configuration not stated)	.
COc1ccc(C(CC(=O)O)NC(=O)c2cccs2)cc1 (configuration not stated)	.
CC(C)C(NS(=O)(=O)c1cccc2nsnc12)C(=O)N1CCc2ccccc2C1 (configuration not stated)	.
O=C(O)CN1C(=O)CSc2ccccc21	.
COc1cc(S(=O)(=O)NCCc2ccc3c(c2)OCO3)ccc1-n1cnnn1	.
NC(=O)Nc1ccc(Oc2c(F)c(F)c(F)c(F)c2F)cc1	.
Cc1cc2ccccc2c(=O)n1CC(=O)NC1CCCCCC1	.
O=C(NCc1ccc2c(c1)OCO2)C1CC(=O)N(c2ccc(O)cc2)C1 (configuration not stated)	.
O=C(NCc1ccc(N2CCCC2=O)cc1)Nc1cccc(Cl)c1	.
COc1ccc(C)cc1NC(=O)CN1CCN(S(=O)(=O)c2ccc(C(C)C)cc2)CC1	.

Screening results (PubChem BioAssay)
